# Data from paper PMC11006913.
# Where a chain is given by its changes, count along the chain named.
# Columns and labels:
# Assay in all cases: PBM; 200 nM protein, PBS
# Details in all cases: dsDNA, one strand shown
# SIX6 [1] = target: T1, SIX6 (Homo sapiens, UniProt O95475 114-200, L167I)
# T1 sequence: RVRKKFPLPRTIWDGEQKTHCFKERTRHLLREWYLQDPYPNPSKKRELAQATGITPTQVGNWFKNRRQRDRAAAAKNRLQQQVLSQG
# SIX6 [2] = target: T2, SIX6 (Homo sapiens, UniProt O95475 114-200, L143V)
# T2 sequence: T1 sequence with L30V, I54L
# SIX6 [3] = target: T3, SIX6 (Homo sapiens, UniProt O95475 114-200, H141N)
# T3 sequence: T1 sequence with H28N, I54L
# SIX6 [4] = target: T4, SIX6 (Homo sapiens, UniProt O95475 114-200, T165P)
# T4 sequence: T1 sequence with T52P, I54L
# SIX6 [5] = target: T5, SIX6 (Homo sapiens, UniProt O95475 114-200, L167M)
# T5 sequence: T1 sequence with I54M
# SIX6 [6] = target: T6, SIX6 (Homo sapiens, UniProt O95475 114-200, L143M)
# T6 sequence: T1 sequence with L30M, I54L
# SIX6 [7] = target: T7, SIX6 (Homo sapiens, UniProt O95475 114-200, L143I)
# T7 sequence: T1 sequence with L30I, I54L
# SIX6 [8] = target: T8, SIX6 (Homo sapiens, UniProt O95475 114-200, T165G)
# T8 sequence: T1 sequence with T52G, I54L
# SIX6 [9] = target: T9, SIX6 (Homo sapiens, UniProt O95475 114-200, T139Q)
# T9 sequence: T1 sequence with T26Q, I54L
# SIX6 [10] = target: T10, SIX6 (Homo sapiens, UniProt O95475 114-200, T165A)
# T10 sequence: T1 sequence with T52A, I54L
# SIX6 [11] = target: T11, SIX6 (Homo sapiens, UniProt O95475 114-200, L167V)
# T11 sequence: T1 sequence with I54V
# SIX6 [12] = target: T12, SIX6 (Homo sapiens, UniProt O95475 114-200)
# T12 sequence: T1 sequence with I54L
# SIX6 [13] = target: T13, SIX6 (Homo sapiens, UniProt O95475 114-200, T165I)
# T13 sequence: T1 sequence with T52I, I54L
Sequence,binding signal (SIX6 [1]),binding signal (SIX6 [2]),binding signal (SIX6 [3]),binding signal (SIX6 [4]),binding signal (SIX6 [5]),binding signal (SIX6 [6]),binding signal (SIX6 [7]),binding signal (SIX6 [8]),binding signal (SIX6 [9]),binding signal (SIX6 [10]),binding signal (SIX6 [11]),binding signal (SIX6 [12]),binding signal (SIX6 [13])
CGTATCAA,"11.1 upbm affinity estimate (log intensity, higher = more binding, comparable within an allelic series)","10.2 upbm affinity estimate (log intensity, higher = more binding, comparable within an allelic series)","11.2 upbm affinity estimate (log intensity, higher = more binding, comparable within an allelic series)","9.64 upbm affinity estimate (log intensity, higher = more binding, comparable within an allelic series)","10.6 upbm affinity estimate (log intensity, higher = more binding, comparable within an allelic series)","11.1 upbm affinity estimate (log intensity, higher = more binding, comparable within an allelic series)","10.3 upbm affinity estimate (log intensity, higher = more binding, comparable within an allelic series)","11.1 upbm affinity estimate (log intensity, higher = more binding, comparable within an allelic series)","11 upbm affinity estimate (log intensity, higher = more binding, comparable within an allelic series)","11.1 upbm affinity estimate (log intensity, higher = more binding, comparable within an allelic series)","10.9 upbm affinity estimate (log intensity, higher = more binding, comparable within an allelic series)","10.9 upbm affinity estimate (log intensity, higher = more binding, comparable within an allelic series)","11 upbm affinity estimate (log intensity, higher = more binding, comparable within an allelic series)"
TAGTATCA,"11.3 upbm affinity estimate (log intensity, higher = more binding, comparable within an allelic series)","10.6 upbm affinity estimate (log intensity, higher = more binding, comparable within an allelic series)","11.1 upbm affinity estimate (log intensity, higher = more binding, comparable within an allelic series)","10 upbm affinity estimate (log intensity, higher = more binding, comparable within an allelic series)","10.8 upbm affinity estimate (log intensity, higher = more binding, comparable within an allelic series)","11 upbm affinity estimate (log intensity, higher = more binding, comparable within an allelic series)","10.4 upbm affinity estimate (log intensity, higher = more binding, comparable within an allelic series)","11.3 upbm affinity estimate (log intensity, higher = more binding, comparable within an allelic series)","11.3 upbm affinity estimate (log intensity, higher = more binding, comparable within an allelic series)","11.2 upbm affinity estimate (log intensity, higher = more binding, comparable within an allelic series)","11.1 upbm affinity estimate (log intensity, higher = more binding, comparable within an allelic series)","11 upbm affinity estimate (log intensity, higher = more binding, comparable within an allelic series)","11 upbm affinity estimate (log intensity, higher = more binding, comparable within an allelic series)"
GACGGCCC,"8.94 upbm affinity estimate (log intensity, higher = more binding, comparable within an allelic series)","8.75 upbm affinity estimate (log intensity, higher = more binding, comparable within an allelic series)","8.98 upbm affinity estimate (log intensity, higher = more binding, comparable within an allelic series)","8.86 upbm affinity estimate (log intensity, higher = more binding, comparable within an allelic series)","8.9 upbm affinity estimate (log intensity, higher = more binding, comparable within an allelic series)","8.78 upbm affinity estimate (log intensity, higher = more binding, comparable within an allelic series)","8.82 upbm affinity estimate (log intensity, higher = more binding, comparable within an allelic series)","9 upbm affinity estimate (log intensity, higher = more binding, comparable within an allelic series)","8.92 upbm affinity estimate (log intensity, higher = more binding, comparable within an allelic series)","8.88 upbm affinity estimate (log intensity, higher = more binding, comparable within an allelic series)","8.84 upbm affinity estimate (log intensity, higher = more binding, comparable within an allelic series)","8.88 upbm affinity estimate (log intensity, higher = more binding, comparable within an allelic series)","8.88 upbm affinity estimate (log intensity, higher = more binding, comparable within an allelic series)"
GCCGCGGC,"9.02 upbm affinity estimate (log intensity, higher = more binding, comparable within an allelic series)","8.88 upbm affinity estimate (log intensity, higher = more binding, comparable within an allelic series)","8.98 upbm affinity estimate (log intensity, higher = more binding, comparable within an allelic series)","9.04 upbm affinity estimate (log intensity, higher = more binding, comparable within an allelic series)","8.87 upbm affinity estimate (log intensity, higher = more binding, comparable within an allelic series)","9.03 upbm affinity estimate (log intensity, higher = more binding, comparable within an allelic series)","8.95 upbm affinity estimate (log intensity, higher = more binding, comparable within an allelic series)","9.01 upbm affinity estimate (log intensity, higher = more binding, comparable within an allelic series)","9.14 upbm affinity estimate (log intensity, higher = more binding, comparable within an allelic series)","8.95 upbm affinity estimate (log intensity, higher = more binding, comparable within an allelic series)","9.01 upbm affinity estimate (log intensity, higher = more binding, comparable within an allelic series)","9 upbm affinity estimate (log intensity, higher = more binding, comparable within an allelic series)","8.83 upbm affinity estimate (log intensity, higher = more binding, comparable within an allelic series)"
ACTGATAC,"11.3 upbm affinity estimate (log intensity, higher = more binding, comparable within an allelic series)","10.3 upbm affinity estimate (log intensity, higher = more binding, comparable within an allelic series)","11.3 upbm affinity estimate (log intensity, higher = more binding, comparable within an allelic series)","9.79 upbm affinity estimate (log intensity, higher = more binding, comparable within an allelic series)","10.5 upbm affinity estimate (log intensity, higher = more binding, comparable within an allelic series)","10.9 upbm affinity estimate (log intensity, higher = more binding, comparable within an allelic series)","10.4 upbm affinity estimate (log intensity, higher = more binding, comparable within an allelic series)","11.3 upbm affinity estimate (log intensity, higher = more binding, comparable within an allelic series)","11.3 upbm affinity estimate (log intensity, higher = more binding, comparable within an allelic series)","11.2 upbm affinity estimate (log intensity, higher = more binding, comparable within an allelic series)","10.9 upbm affinity estimate (log intensity, higher = more binding, comparable within an allelic series)","11 upbm affinity estimate (log intensity, higher = more binding, comparable within an allelic series)","11 upbm affinity estimate (log intensity, higher = more binding, comparable within an allelic series)"
GGCGCCCA,"8.76 upbm affinity estimate (log intensity, higher = more binding, comparable within an allelic series)","8.78 upbm affinity estimate (log intensity, higher = more binding, comparable within an allelic series)","8.67 upbm affinity estimate (log intensity, higher = more binding, comparable within an allelic series)","8.95 upbm affinity estimate (log intensity, higher = more binding, comparable within an allelic series)","8.83 upbm affinity estimate (log intensity, higher = more binding, comparable within an allelic series)","8.75 upbm affinity estimate (log intensity, higher = more binding, comparable within an allelic series)","8.8 upbm affinity estimate (log intensity, higher = more binding, comparable within an allelic series)","8.82 upbm affinity estimate (log intensity, higher = more binding, comparable within an allelic series)","8.81 upbm affinity estimate (log intensity, higher = more binding, comparable within an allelic series)","8.62 upbm affinity estimate (log intensity, higher = more binding, comparable within an allelic series)","8.78 upbm affinity estimate (log intensity, higher = more binding, comparable within an allelic series)","8.71 upbm affinity estimate (log intensity, higher = more binding, comparable within an allelic series)","8.73 upbm affinity estimate (log intensity, higher = more binding, comparable within an allelic series)"
CTGTATCA,"11.2 upbm affinity estimate (log intensity, higher = more binding, comparable within an allelic series)","10.3 upbm affinity estimate (log intensity, higher = more binding, comparable within an allelic series)","11.2 upbm affinity estimate (log intensity, higher = more binding, comparable within an allelic series)","9.69 upbm affinity estimate (log intensity, higher = more binding, comparable within an allelic series)","10.6 upbm affinity estimate (log intensity, higher = more binding, comparable within an allelic series)","10.9 upbm affinity estimate (log intensity, higher = more binding, comparable within an allelic series)","10.3 upbm affinity estimate (log intensity, higher = more binding, comparable within an allelic series)","11.1 upbm affinity estimate (log intensity, higher = more binding, comparable within an allelic series)","11.1 upbm affinity estimate (log intensity, higher = more binding, comparable within an allelic series)","11.1 upbm affinity estimate (log intensity, higher = more binding, comparable within an allelic series)","10.9 upbm affinity estimate (log intensity, higher = more binding, comparable within an allelic series)","10.9 upbm affinity estimate (log intensity, higher = more binding, comparable within an allelic series)","10.9 upbm affinity estimate (log intensity, higher = more binding, comparable within an allelic series)"
ATACCCAT,"10.6 upbm affinity estimate (log intensity, higher = more binding, comparable within an allelic series)","10.1 upbm affinity estimate (log intensity, higher = more binding, comparable within an allelic series)","10.6 upbm affinity estimate (log intensity, higher = more binding, comparable within an allelic series)","9.74 upbm affinity estimate (log intensity, higher = more binding, comparable within an allelic series)","10.4 upbm affinity estimate (log intensity, higher = more binding, comparable within an allelic series)","10.6 upbm affinity estimate (log intensity, higher = more binding, comparable within an allelic series)","10.1 upbm affinity estimate (log intensity, higher = more binding, comparable within an allelic series)","10.7 upbm affinity estimate (log intensity, higher = more binding, comparable within an allelic series)","10.8 upbm affinity estimate (log intensity, higher = more binding, comparable within an allelic series)","10.5 upbm affinity estimate (log intensity, higher = more binding, comparable within an allelic series)","10.4 upbm affinity estimate (log intensity, higher = more binding, comparable within an allelic series)","10.6 upbm affinity estimate (log intensity, higher = more binding, comparable within an allelic series)","10.4 upbm affinity estimate (log intensity, higher = more binding, comparable within an allelic series)"
GCCGCGCA,"8.96 upbm affinity estimate (log intensity, higher = more binding, comparable within an allelic series)","8.97 upbm affinity estimate (log intensity, higher = more binding, comparable within an allelic series)","8.91 upbm affinity estimate (log intensity, higher = more binding, comparable within an allelic series)","8.97 upbm affinity estimate (log intensity, higher = more binding, comparable within an allelic series)","8.9 upbm affinity estimate (log intensity, higher = more binding, comparable within an allelic series)","8.97 upbm affinity estimate (log intensity, higher = more binding, comparable within an allelic series)","8.96 upbm affinity estimate (log intensity, higher = more binding, comparable within an allelic series)","8.81 upbm affinity estimate (log intensity, higher = more binding, comparable within an allelic series)","8.99 upbm affinity estimate (log intensity, higher = more binding, comparable within an allelic series)","8.86 upbm affinity estimate (log intensity, higher = more binding, comparable within an allelic series)","8.86 upbm affinity estimate (log intensity, higher = more binding, comparable within an allelic series)","8.91 upbm affinity estimate (log intensity, higher = more binding, comparable within an allelic series)","8.89 upbm affinity estimate (log intensity, higher = more binding, comparable within an allelic series)"
GGTGATAC,"11.3 upbm affinity estimate (log intensity, higher = more binding, comparable within an allelic series)","10.3 upbm affinity estimate (log intensity, higher = more binding, comparable within an allelic series)","11.3 upbm affinity estimate (log intensity, higher = more binding, comparable within an allelic series)","9.52 upbm affinity estimate (log intensity, higher = more binding, comparable within an allelic series)","10.6 upbm affinity estimate (log intensity, higher = more binding, comparable within an allelic series)","11 upbm affinity estimate (log intensity, higher = more binding, comparable within an allelic series)","10.4 upbm affinity estimate (log intensity, higher = more binding, comparable within an allelic series)","11.3 upbm affinity estimate (log intensity, higher = more binding, comparable within an allelic series)","11.4 upbm affinity estimate (log intensity, higher = more binding, comparable within an allelic series)","11.3 upbm affinity estimate (log intensity, higher = more binding, comparable within an allelic series)","11 upbm affinity estimate (log intensity, higher = more binding, comparable within an allelic series)","11 upbm affinity estimate (log intensity, higher = more binding, comparable within an allelic series)","11 upbm affinity estimate (log intensity, higher = more binding, comparable within an allelic series)"
ATGATATC,"11.4 upbm affinity estimate (log intensity, higher = more binding, comparable within an allelic series)","10.5 upbm affinity estimate (log intensity, higher = more binding, comparable within an allelic series)","11.5 upbm affinity estimate (log intensity, higher = more binding, comparable within an allelic series)","9.88 upbm affinity estimate (log intensity, higher = more binding, comparable within an allelic series)","10.9 upbm affinity estimate (log intensity, higher = more binding, comparable within an allelic series)","11.2 upbm affinity estimate (log intensity, higher = more binding, comparable within an allelic series)","10.6 upbm affinity estimate (log intensity, higher = more binding, comparable within an allelic series)","11.6 upbm affinity estimate (log intensity, higher = more binding, comparable within an allelic series)","11.5 upbm affinity estimate (log intensity, higher = more binding, comparable within an allelic series)","11.4 upbm affinity estimate (log intensity, higher = more binding, comparable within an allelic series)","11.4 upbm affinity estimate (log intensity, higher = more binding, comparable within an allelic series)","11.3 upbm affinity estimate (log intensity, higher = more binding, comparable within an allelic series)","11.2 upbm affinity estimate (log intensity, higher = more binding, comparable within an allelic series)"
